Screens (PubChem)
TDP1 cell CPT = DT40-hTDP1 cell growth loss with CPT; 420,000 compounds, 12% hits; Potency, µM (highest dose often 46.2 µM), usual class: inhibitors; chicken DT40 Tdp1-/-;hTDP1 cells + 20 nM CPT, ATP luminescence, 48 h; further: nearly all actives have a fitted effect of over 55% in size
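Chicken DT40 Tdp1-/- cells stably complemented with human TDP1 were seeded at 400 cells/well in medium containing 20 nM camptothecin, exposed to pin-transferred compounds, and grown at 37 °C for at least 48 hr. Viability was read as ATP luminescence.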
DT40 TDP1 no CPT = qHTS for Inhibitors of human tyrosyl-DNA phosphodiesterase 1 (TDP1): qHTS in cells in absence of CPT. DT40 Tdp1-/- hTDP1 cells, no CPT, ATP luminescence, 48 h. Potency, µM (doses to about 46.2 µM), most hits filed as inhibitors. 420,000 compounds, 15% hits; further: nearly all actives have a fitted effect of over 55% in size
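Cells were dispensed at 400 per well, compounds added by pin tool, plates incubated ≥48 hr at 37 °C, then CellTiter-Glo added for 30 min at room temperature before luminescence reading. Line: DT40 Tdp1-/- complemented with hTDP1; camptothecin omitted.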
HT1080NT lethal = kills 2HG-producing HT-1080-NT fibrosarcoma cells; 360,000 compounds, 1.6% hits; HT-1080-NT fibrosarcoma viability, CellTiter-Glo ATP luminescence, 48 h; Potency, µM (highest dose often 46.1 µM), most hits filed as cytotoxic;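 further: NT is the 2HG producing partner of a matched IDH1 knockdown line; nearly all actives have a fitted effect of over 55% in size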
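Read-out is CellTiter-Glo luminescence after 10 minutes at room temperature, following 48 hours' compound treatment of HT-1080-NT cells (750 cells/well, RPMI, 5% FBS, 37 degrees C).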
IL1B secr inh = blocks inflammasome-driven IL-1 beta release. THP-1 LPS/ATP IL-1B secretion, AlphaLISA, 16 h; active compounds read low. activity change, % at 57.5 µM. 360,000 compounds, 4.7% hits. AID 743279; in the data active means activity change below about -50%; inconclusive means mostly about -30% to -49%
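Secreted IL-1B measured by AlphaLISA bead assay after 16 h compound exposure of THP-1 cells; compounds (final up to 57.5 uM) added 1 h before LPS (250 ng/mL) and ATP (1.25 mM) stimulation; lower signal means less secretion.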
HT1080 IDH1KD tx = HT-1080 IDH1 knockdown cell toxicity (counter line). HT-1080 IDH1 knockdown viability, ATP luminescence, 48 h. Potency, µM (highest dose often 46.1 µM), most hits filed as cytotoxic. 360,000 compounds, 2% hits. AID 686971
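CellTiter-Glo luminescence after 48 h compound exposure at 37 degrees C of IDH1-knockdown HT-1080 cells in 5% FBS RPMI. %Activity scaled between DMSO wells and cell-free media wells, with curves fitted and assigned curve classes.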
A number is an active result; . = inactive; ? = inconclusive; / = no result shown; ! = not active in a repeat. Sampled rows, rich in hits. Any-hit rate of the full collection: about 19%. Unless noted, the call rests on the fitted dose curve; in most records, active means well fitted curve in the direction sought with a large enough effect; inconclusive means small, poorly fitted or top-dose-only effect, or another doubt; inactive means no such curve, though single readings can be large; an effect the other way counts as inactive or inconclusive.

SMILES | TDP1 cell CPT | DT40 TDP1 no CPT | HT1080NT lethal | IL1B secr inh | HT1080 IDH1KD tx
S=c1[nH]nc(C2CCCCC2)n1/N=C/c1ccncc1 | ? | ? | . | . | .
CC(C)c1ccc(NC(=O)Cn2nnc(C(=O)NCc3ccc(Cl)cc3)c2N)cc1 | . | . | / | / | /
c1nc(NC2CCCCC2)c2[nH]cnc2n1 | . | . | . | . | .
N#C/C(=C\c1ccc(O)cc1)C(=O)NCc1cccc(Cl)c1 | . | . | . | . | .
Cc1cc(C)n(-c2ccc(C(=O)N3CCN(S(=O)(=O)c4ccc(C(C)C)cc4)CC3)cc2)n1 | ? | 15µM | . | ? | .
COc1ccc(NC(=O)c2nn(C)c(=O)c3ccccc23)cc1S(=O)(=O)Nc1ccccc1Cl | ? | ? | . | . | .
O=C(N/N=C/c1ccc(Cl)cc1)Nc1ccccc1 | ? | 8.2µM | . | . | .
C#CCNC(=O)C1=C[C@H](C(C)(C)C)C[C@H](OCc2ccc(CO)cc2)O1 | ? | ? | . | . | ?
Cc1cc2c(cc1S(=O)(=O)Nc1ccc(C(C)C)cc1)OCCN2C | ? | 16µM | / | / | /
Cc1ccc(C)c(N2CCN(CCCNC(=O)CCn3c(=O)c4cccn4c4cccnc43)CC2)c1 | ? | ? | . | . | .
CCOc1ccc(NCc2nc3ccccc3n2CCOc2ccccc2)cc1 | ? | ? | . | -95.5 | ?
Cc1c(C(=O)OCC(=O)NC(=O)NC2CCCCC2)cccc1[N+](=O)[O-] | ? | ? | . | -66.8 | .
CN(c1ccccc1)S(=O)(=O)c1cccc(NC(=O)CSc2ncn[nH]2)c1 | 8.2µM | 5.8µM | . | . | .
O=C(CSc1nc2ccccc2c(=O)n1-c1ccc(F)cc1)Nc1ccc(Cl)c(S(=O)(=O)N2CCOCC2)c1 | ? | 16.4µM | . | . | .
COc1ccc(CNC(=O)C2CCCN(c3nccc(C)n3)C2)cc1 (stereo unspecified) | . | ? | . | . | .
CCOC(=O)c1cc(-c2cccs2)nc2c1c(C)nn2-c1ccccn1 | 15µM | 15µM | ? | -79 | ?
Cc1nc2c(C(=O)NCc3ccco3)cnn2c(C)c1Cc1ccc(F)cc1Cl | 11.2µM | ? | . | . | .
O=C(Oc1cccc(OC(=O)c2ccco2)c1)c1ccco1 | . | . | . | . | .
CS(=O)(=O)Nc1cccc(-c2ccc3ncnc(N4CCOCC4)c3c2)c1 | 4.1µM | 13µM | / | / | /
CCCCOc1cc(C(=O)NCCN(CC)CC)c2ccccc2n1 | 21µM! | 7.3µM | ? | -50! | ?
Cc1cc(CNC(=O)c2cnn(-c3nccc(-c4cc(C)sc4C)n3)c2C2CC2)on1 | 16µM | ? | / | / | /
O=C(Cn1ncc2c3ccccc3n(Cc3ccc(Cl)cc3)c2c1=O)N1CCCCCC1 | 13µM | 10µM | / | / | /
COc1ccc(N(Cc2cc3cccc(C)c3[nH]c2=O)S(=O)(=O)c2ccc(Cl)cc2)cc1 | ? | 23µM | . | . | .
CN(C(=O)COC(=O)c1ccc(Cl)s1)C1(C#N)CCCCC1 | . | . | . | . | .
CCSc1nnc(-c2c[nH]c3ccccc23)o1 | . | . | . | . | .
SMILES | TDP1 cell CPT | DT40 TDP1 no CPT | HT1080NT lethal | IL1B secr inh | HT1080 IDH1KD tx
CC(C)(C)OC(=O)N1CCC(C(=O)Nc2cccc(C(=O)N3CCCCC3)c2)CC1 | . | . | . | . | .
Cn1c(CCN2CCN(c3ccccn3)CC2)nc2cc(NS(=O)(=O)c3ccccc3)ccc21 | ? | 13µM | . | . | .
CCC(C)NC(=O)CNC(=O)c1nn(-c2ccc(OC)c(Cl)c2)c(=O)c2ccccc12 (stereo unspecified) | . | ? | . | . | .
CCOC(=O)c1c(-c2ccc(Cl)cc2)c(C#N)c(=O)n(N)c1N | ? | 0.52µM | . | . | .
CCOC(=O)c1c(C)[nH]c(CCC(=O)NC(C)c2ccccc2)c1C (stereo unspecified) | ? | 18.4µM | / | / | /
CCc1cccc(NC(=O)COC(=O)c2c(C)nn(-c3ccccc3)c2C)c1 | . | ? | . | . | .
N#C/C(=C/c1ccc(N2CCCCCC2)o1)c1cccc(F)c1 | ? | 21µM | 11µM | . | 6.3µM
CC(c1ccccc1)n1cc2c(c1-c1ccccc1Br)c(=O)n(C)c(=O)n2C (stereo unspecified) | 16µM | 18µM | / | / | /
COc1ccc(CNC(=O)CCn2c(=O)c3cccn3c3ccc(F)cc32)cc1OC | . | ? | / | / | /
CC(=O)c1cnn(-c2ccccc2)c1C | . | . | . | . | .
COc1cc(C)ccc1Oc1ncnc(N)c1[N+](=O)[O-] | . | . | . | ? | .
Cc1ccc(NC(=O)CN(C)S(=O)(=O)c2ccc3c(c2)n(C)c(=O)c(=O)n3C)c(C)c1 | 18.4µM | ? | . | . | .
CCCCN1C(=O)C(O)(CC(=O)c2c(C)n[nH]c2C)c2cc(Br)ccc21 (stereo unspecified) | . | . | . | . | .
CN1CCN(C(=O)c2ccc3c(c2)N(Cc2ccc(Cl)cc2)C(=O)c2ccccc2S3=O)CC1 (stereo unspecified) | . | . | . | . | .
CC(=O)Nc1nc2ccccc2n1CCOc1ccccc1Cl | ? | 15µM | . | . | .
O=C(C1CC1)N(CCN(Cc1ccccc1)C(=O)C1CC1)Cc1ccccc1 | 16µM | 13µM | . | . | .
C[C@]12CCC(=O)C=C1CC[C@H]1[C@@H]3CC[C@](O)(C(=O)CO)[C@@]3(C)C[C@H](O)[C@@]12F | ? | 26.6µM! | / | / | /
CCCN1CCN(C(=O)Cn2ncc3c4ccccc4n(Cc4cccc(Cl)c4)c3c2=O)CC1 | 13µM | 12µM | / | / | /
O=C(Nc1ccc(SC(F)F)cc1)c1ccc2nccnc2c1 | ? | ? | ? | -97 | .
CN(C)CCNC(=O)c1ccccc1-c1cc2ccccc2c(=O)o1 | . | . | . | . | .
NS(=O)(=O)c1ccc(CCNC(=O)c2cc([N+](=O)[O-])ccc2N2CCOCC2)cc1 | . | . | . | . | .
COc1ccc(Br)cc1CNC(=O)CCSCc1ccc(C)cc1 | . | ? | / | / | /
Cc1sc2nc(SCC(=O)Nc3ccccc3F)[nH]c(=O)c2c1C | . | . | . | . | .
CCNc1oc(/C=C/c2ccc(OCC)cc2)nc1C#N | 7.3µM | 8.2µM | . | . | ?
COc1ccccc1NS(=O)(=O)c1cccc(NC(=O)Nc2ccccc2)c1 | ? | 14.6µM | . | -79.1 | .
O=C(NC1CCCCC1)n1c(=O)oc2ccc(Cl)cc21 | 12µM | 13µM | . | . | .
